This is part of a sample that, as a whole, favours compounds with a hit. Of some 83,000 tested, about 20% had one in any assay.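 Compound tested at a single concentration for 48 hours in 96-well plates; a percent growth value below 10 was scored as active.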 A number with no mark means an inactive call. Calls of active or inactive are those of the source.

Common to all, as to assay: NCI-60 one-dose screen, 48 h (100 = growth as untreated, 0 = no growth, -100 = all killed)
Conditions in all cases: 10 µM

Test [1] has as its system DU-145 prostate.
Test [2] has as its system K-562 leukemia.
Test [3] concerns MALME-3M melanoma.
Test [4] deals with MDA-MB-231 breast.
Test [5] relates to RXF 393 renal.
Test [6] concerns SF-268 CNS.
The test system of test [7] is SF-295 CNS.
Test [8] deals with SF-539 CNS.
In test [9] the test system is UACC-257 melanoma.
Test [10] deals with M14 melanoma.

On to `CS(=O)(=O)c1nccc(-c2c(-c3cccc(O)c3)nc3sccn23)n1`, for which the growth in [1] was 90.9%; in test [2], 101%; in test [3], 94.7%; in test [4], 74.4%; in [5] it was 85%; in test [6], 98.5%. The growth in [7] was 103%; in test [8], 92.4%; in test [9] it was 92.9%; in test [10] it was 94%.
Turning to `CCN(CC)CCOC(=O)c1cc(OCc2ccccc2)c(OCc2ccccc2)c(OCc2ccccc2)c1`, the growth in [1] is 64.6%; in test [2], 0.819% (active); in test [3], 54%; in test [4] it was 16%; in test [5], 47%; in test [6], 59.3%. In addition, the growth in test [7] was 84.5%; in [8], 81.1%; in test [9] it was 73.8%; in test [10], 18.4%.
As to `COc1cc2cc(Oc3ccc(NC(=O)c4cc(C(F)(F)F)cc(C(F)(F)F)c4)cc3)c(C)nc2cc1OC`, the growth in test [1] was 60.4%; in [2], 23.3%; in test [3], 73.7%; in test [4] it was 59.2%; in [5], 56.8%; in test [6], 74.7%. The growth in [7] was 6.46% (active); in test [8], 75.2%; in [9] it was 60.4%; in test [10], 61.6%.
Take `COc1cc(-c2nn(-c3ccc(NC(=O)NCCNS(=O)(=O)c4ccc(F)cc4)cc3)cc2-c2ccncc2)ccc1Cl`: the growth is 8.28% (active) in test [1]; 2.45% (active) in test [2]; 24.8% in test [3]; -30.7% (active) in test [4]; 2.59% (active) in test [5]; 7.56% (active) in [6]. In addition, the growth in test [7] is -39.5% (active); in [8] it was -46.4% (active); in [9] it was 41.2%; in test [10], -18% (active).
As to `CC(C)(C)OC(=O)N1CCc2c(sc3ncnc(N/N=C/c4ccccc4Br)c23)C1`, the growth is 91.9% in test [1]; 15.9% in test [2]; 90.4% in test [3]; 81.3% in test [4]; 81.8% in test [5]; 87.8% in test [6]. In addition, the growth in [7] was 89.5%; in [8], 80.6%; in [9], 82.6%; in test [10], 83.3%.
On to `CCOC(=O)C(C)(c1ccccc1)c1ccccc1`, for which the growth in test [1] was 106%; in test [2], 113%; in [3], 112%; in [4], 111%; in test [5], 123%; in test [6], 104%. For the same compound, the growth in test [7] is 102%; in test [8], 97.7%; in test [9], 93.5%; in test [10], 102%.
As for `CCCN(CCC)C(=O)[C@H](CC)[C@@H]1CC[C@@H](C)[C@@H]([C@H](C)[C@@H](O)[C@@H](C)C(=O)[C@H](CC)C2O[C@]3(C=C[C@@H](O)[C@]4(CC[C@@](C)([C@H]5CC[C@](O)(CC)[C@H](C)O5)O4)O3)[C@H](C)C[C@@H]2C)O1` (stereo not given in full), the growth is 31.5% in test [1]; 10.4% in [2]; -13.3% (active) in test [3]; -40.3% (active) in [4]; -6.32% (active) in test [5]; 24.5% in test [6]. In addition, the growth in test [7] is -5.79% (active); in test [8] it was 8.44% (active); in test [9] it was 8.4% (active); in [10], 13.9%.
Turning to `C/C=C/C1=CN2C(=O)c3cc(OC4OC(C)C(NC)C(C)(O)C4O)c(C)c(O)c3N=C[C@@H]2C1` (stereo not given in full), the growth was -12.7% (active) in test [1]; 4.18% (active) in test [2]; -51.9% (active) in test [3]; -10.1% (active) in test [4]; -40.5% (active) in test [5]; -35.5% (active) in test [6]. In addition, the growth is -25% (active) in test [7], -46.1% (active) in test [8], -6.48% (active) in test [9] and -63.2% (active) in [10].
`CC[C@@H](C(=O)[C@H](C)[C@H](O)[C@@H](C)[C@H]1O[C@H]([C@@H](CC)C(=O)O)CC[C@H]1C)C1O[C@]2(C=C[C@@H](O)[C@]3(CC[C@@](C)([C@H]4CC[C@](O)(CC)[C@H](C)O4)O3)O2)[C@H](C)C[C@@H]1C` (stereo not given in full): the growth in [1] is 51.3%; in test [2], 6.72% (active); in test [3], -83.6% (active); in [4] it was 17.3%; in test [5], -8.61% (active); in [6], 38%. Besides, the growth in test [7] is -12.6% (active); in test [8] it was 2.48% (active); in test [9], 35.3%; in [10] it was -38.8% (active).
Consider `COC(=O)C1(O)NC(=C(C#N)C#N)C(C#N)=C1C(=O)c1ccc(OC)c(OC)c1` (stereo not given), for which the growth was 111% in [1]; 100% in test [2]; 103% in test [3]; 119% in test [4]; 100% in test [5]; 98.5% in [6]. Also, the growth was 105% in test [7], 104% in test [8], 81.7% in test [9] and 97.9% in test [10].
As to `CN(C)CCN(Cc1ccccc1)c1ccc2ccccc2n1`, the growth in [1] was 107%; in test [2] it was 93.4%; in test [3], 96.5%; in test [4], 87.2%; in [5], 105%; in [6], 103%. The growth was 88.5% in test [7], 106% in test [8], 98% in test [9] and 91.3% in test [10].
In the case of `CCOC(=O)CN(c1sc(C)c(C)c1C(=O)OCC)S(=O)(=O)c1ccc(C)cc1`, the growth in test [1] was 92.1%; in [2], 103%; in test [3] it was 106%; in [4], 72.9%; in [5] it was 92.1%; in test [6] it was 107%. Further, the growth in [7] was 103%; in test [8], 107%; in test [9], 98.8%; in test [10] it was 107%.
With `COc1ccc(Nc2cnc3cc(NS(=O)(=O)c4ccc(C)cc4)ccc3n2)cc1`, the growth in [1] was 102%; in test [2], 24.2%; in test [3] it was 74.1%; in test [4], 67.6%; in test [5], 100%; in test [6] it was 88.1%. Besides, the growth in [7] is 75%; in [8] it was 80.9%; in test [9], 73.3%; in test [10], 75.8%.
